This note sets out measurements from ChEMBL document CHEMBL3988442, “University of Dundee, Small-Polar-MMV Screening Library” (2021).

Structures are written as SMILES. For some of these results: Measured potencies and affinities stand elsewhere.

Holding throughout (set-up): scale not given: direction of the effect not stated beside the values
In assay [1] the target is Protein translocase subunit SecA (Escherichia coli (strain K12)) (UniProt P10408). The assay is described as follows: Assay to Identify E. coli SecA ATPase Inhibitors. It counts as functional. To be noted: 30 µM.
Assay [2] concerns the target T1, Ubiquitin-activating enzyme e1, putative (Leishmania donovani (strain BPK282A1)) (UniProt E9BSI1).
T1 sequence (whole entry): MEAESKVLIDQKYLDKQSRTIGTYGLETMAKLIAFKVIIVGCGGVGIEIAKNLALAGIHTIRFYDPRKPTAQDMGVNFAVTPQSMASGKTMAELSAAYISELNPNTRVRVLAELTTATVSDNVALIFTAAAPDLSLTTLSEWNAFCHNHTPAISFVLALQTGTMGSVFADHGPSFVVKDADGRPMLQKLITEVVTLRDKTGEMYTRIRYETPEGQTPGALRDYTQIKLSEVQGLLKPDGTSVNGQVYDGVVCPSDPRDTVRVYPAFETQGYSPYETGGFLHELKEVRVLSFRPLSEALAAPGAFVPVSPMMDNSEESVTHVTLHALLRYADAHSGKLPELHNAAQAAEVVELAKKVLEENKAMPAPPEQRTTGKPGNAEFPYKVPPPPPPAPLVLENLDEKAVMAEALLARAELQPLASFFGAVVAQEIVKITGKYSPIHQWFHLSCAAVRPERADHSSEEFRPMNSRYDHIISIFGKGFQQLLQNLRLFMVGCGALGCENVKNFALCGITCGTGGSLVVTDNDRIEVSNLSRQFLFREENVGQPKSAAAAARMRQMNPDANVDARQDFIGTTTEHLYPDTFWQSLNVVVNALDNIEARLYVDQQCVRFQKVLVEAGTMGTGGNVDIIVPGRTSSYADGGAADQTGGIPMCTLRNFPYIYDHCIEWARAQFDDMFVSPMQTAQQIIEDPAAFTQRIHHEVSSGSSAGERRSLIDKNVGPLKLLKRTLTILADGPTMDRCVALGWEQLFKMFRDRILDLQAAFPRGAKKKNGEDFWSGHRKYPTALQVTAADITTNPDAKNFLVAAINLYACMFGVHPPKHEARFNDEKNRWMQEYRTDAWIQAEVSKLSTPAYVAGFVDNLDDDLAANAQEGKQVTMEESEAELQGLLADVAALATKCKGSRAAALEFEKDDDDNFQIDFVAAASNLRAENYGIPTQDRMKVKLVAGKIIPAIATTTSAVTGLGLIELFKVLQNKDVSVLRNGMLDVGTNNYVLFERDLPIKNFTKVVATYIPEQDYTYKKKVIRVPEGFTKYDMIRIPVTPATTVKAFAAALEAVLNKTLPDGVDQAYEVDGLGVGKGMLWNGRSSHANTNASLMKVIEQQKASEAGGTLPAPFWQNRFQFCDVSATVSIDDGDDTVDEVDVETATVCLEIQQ
Briefly: Leishmania donovani Ubiquitin Activating Enzyme (LdE1). It counts as functional. The conditions noted are these: 30 µM.

Assay [3] concerns the target Sialic acid-binding Ig-like lectin 9 (Homo sapiens) (UniProt Q9Y336). The assay is described as follows: Hs-Siglec9 ALPHAscreen SOP 20170721. The conditions noted are these: 10 µM. In general terms: In Alpha technology, singlet oxygen from a donor bead excites a nearby acceptor bead.
In another assay the test system is Trypanosoma cruzi. The assay is described as follows: Trypanosoma cruzi phosphomannomutase and mannose-1-phosphate guanylyltransferase assay. It counts as functional. To be noted: 10 µM.
The target in assay [4] is T2, Arginase-2, mitochondrial (Homo sapiens) (UniProt P78540).
T2 sequence (whole entry): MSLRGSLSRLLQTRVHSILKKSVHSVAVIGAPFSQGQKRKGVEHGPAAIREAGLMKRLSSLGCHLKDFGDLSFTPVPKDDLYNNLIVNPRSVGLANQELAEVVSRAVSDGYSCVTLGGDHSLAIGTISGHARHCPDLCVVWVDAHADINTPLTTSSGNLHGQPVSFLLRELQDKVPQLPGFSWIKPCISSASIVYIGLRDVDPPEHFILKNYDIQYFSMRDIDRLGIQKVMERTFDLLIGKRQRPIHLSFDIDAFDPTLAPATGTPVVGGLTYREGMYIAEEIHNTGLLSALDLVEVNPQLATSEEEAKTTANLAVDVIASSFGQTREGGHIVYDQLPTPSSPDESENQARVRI
Briefly: in vitro enzyme assay to detect the production of urea directly proportional to the activity of Arginase II. Further: in the data most compounds retested in dose-response had high values. It counts as functional. The conditions noted are these: 33.3 µM.

The target in assay [5] is T3, Proteasome subunit beta (Trypanosoma cruzi) (UniProt O96673).
T3 sequence (whole entry): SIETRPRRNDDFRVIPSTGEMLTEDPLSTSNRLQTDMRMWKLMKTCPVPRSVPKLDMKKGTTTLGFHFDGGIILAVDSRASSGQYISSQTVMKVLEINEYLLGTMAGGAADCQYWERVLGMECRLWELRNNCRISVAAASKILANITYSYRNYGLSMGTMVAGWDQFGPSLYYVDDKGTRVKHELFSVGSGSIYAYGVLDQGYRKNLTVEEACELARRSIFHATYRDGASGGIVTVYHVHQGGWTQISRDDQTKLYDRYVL
The assay is described as follows: Trypanosoma cruzi proteasome chymotrypsin-like activity (TcProtChymo) assay. Further: in the data most compounds retested in dose-response had high values. It counts as functional. To be noted: 9.37 µM.

The species named for another assay is Homo sapiens. Briefly: To identify inhibition of the IFN signalling (Jak-Stat) pathway via expression of an eGFP reporter gene under the control of an IFN-stimulated response element (ISRE) containing MxA promoter. It counts as functional. The conditions noted are these: 30 µM.
Assay [6] deals with T4, Tyrosyl-tRNA synthetase, putative (Trypanosoma cruzi (strain CL Brener)) (UniProt Q4DSP6).
T4 sequence (whole entry): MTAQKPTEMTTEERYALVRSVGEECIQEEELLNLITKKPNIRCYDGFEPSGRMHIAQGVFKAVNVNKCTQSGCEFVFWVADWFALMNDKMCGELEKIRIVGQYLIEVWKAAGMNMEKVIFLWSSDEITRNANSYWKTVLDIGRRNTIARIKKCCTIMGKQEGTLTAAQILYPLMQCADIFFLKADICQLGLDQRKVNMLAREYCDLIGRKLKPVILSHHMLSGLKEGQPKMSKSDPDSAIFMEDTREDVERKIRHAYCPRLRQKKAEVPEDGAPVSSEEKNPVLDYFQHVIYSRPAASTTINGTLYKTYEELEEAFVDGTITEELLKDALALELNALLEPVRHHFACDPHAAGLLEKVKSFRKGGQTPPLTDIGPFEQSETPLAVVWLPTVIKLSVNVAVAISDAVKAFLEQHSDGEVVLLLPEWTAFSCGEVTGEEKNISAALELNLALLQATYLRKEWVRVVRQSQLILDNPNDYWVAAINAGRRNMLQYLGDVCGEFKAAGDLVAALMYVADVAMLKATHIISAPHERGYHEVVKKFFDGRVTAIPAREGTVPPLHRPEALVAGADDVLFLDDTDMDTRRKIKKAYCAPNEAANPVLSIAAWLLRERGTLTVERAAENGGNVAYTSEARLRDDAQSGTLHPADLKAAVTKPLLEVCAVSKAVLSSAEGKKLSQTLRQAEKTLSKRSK
Briefly: Trypanosoma cruzi tyrosyl tRNA synthetase (TcYRS) _High Tyrosine SOP. Further: in the data most compounds retested in dose-response had high values. It counts as functional. To be noted: 30 µM.

Assay [7] deals with T4, Tyrosyl-tRNA synthetase, putative (Trypanosoma cruzi (strain CL Brener)). The assay is described as follows: Trypanosoma cruzi tyrosyl tRNA synthetase (TcYRS) SOP. It counts as functional. The conditions noted are these: 30 µM.
Assay [8] deals with Chromo domain-containing protein 1 (Saccharomyces cerevisiae (strain ATCC 204508 / S288c) (Baker's yeast)) (UniProt P32657). Briefly: ScCHD-1 Enzyme Inhibition Assay. Further: in the data most compounds retested in dose-response had high values. It counts as functional. The conditions noted are these: 30 µM.
Chain of Chromo domain-containing protein 1 (Saccharomyces cerevisiae (strain ATCC 204508 / S288c) (Baker's yeast)) (P32657 whole entry, the tested form may be a part): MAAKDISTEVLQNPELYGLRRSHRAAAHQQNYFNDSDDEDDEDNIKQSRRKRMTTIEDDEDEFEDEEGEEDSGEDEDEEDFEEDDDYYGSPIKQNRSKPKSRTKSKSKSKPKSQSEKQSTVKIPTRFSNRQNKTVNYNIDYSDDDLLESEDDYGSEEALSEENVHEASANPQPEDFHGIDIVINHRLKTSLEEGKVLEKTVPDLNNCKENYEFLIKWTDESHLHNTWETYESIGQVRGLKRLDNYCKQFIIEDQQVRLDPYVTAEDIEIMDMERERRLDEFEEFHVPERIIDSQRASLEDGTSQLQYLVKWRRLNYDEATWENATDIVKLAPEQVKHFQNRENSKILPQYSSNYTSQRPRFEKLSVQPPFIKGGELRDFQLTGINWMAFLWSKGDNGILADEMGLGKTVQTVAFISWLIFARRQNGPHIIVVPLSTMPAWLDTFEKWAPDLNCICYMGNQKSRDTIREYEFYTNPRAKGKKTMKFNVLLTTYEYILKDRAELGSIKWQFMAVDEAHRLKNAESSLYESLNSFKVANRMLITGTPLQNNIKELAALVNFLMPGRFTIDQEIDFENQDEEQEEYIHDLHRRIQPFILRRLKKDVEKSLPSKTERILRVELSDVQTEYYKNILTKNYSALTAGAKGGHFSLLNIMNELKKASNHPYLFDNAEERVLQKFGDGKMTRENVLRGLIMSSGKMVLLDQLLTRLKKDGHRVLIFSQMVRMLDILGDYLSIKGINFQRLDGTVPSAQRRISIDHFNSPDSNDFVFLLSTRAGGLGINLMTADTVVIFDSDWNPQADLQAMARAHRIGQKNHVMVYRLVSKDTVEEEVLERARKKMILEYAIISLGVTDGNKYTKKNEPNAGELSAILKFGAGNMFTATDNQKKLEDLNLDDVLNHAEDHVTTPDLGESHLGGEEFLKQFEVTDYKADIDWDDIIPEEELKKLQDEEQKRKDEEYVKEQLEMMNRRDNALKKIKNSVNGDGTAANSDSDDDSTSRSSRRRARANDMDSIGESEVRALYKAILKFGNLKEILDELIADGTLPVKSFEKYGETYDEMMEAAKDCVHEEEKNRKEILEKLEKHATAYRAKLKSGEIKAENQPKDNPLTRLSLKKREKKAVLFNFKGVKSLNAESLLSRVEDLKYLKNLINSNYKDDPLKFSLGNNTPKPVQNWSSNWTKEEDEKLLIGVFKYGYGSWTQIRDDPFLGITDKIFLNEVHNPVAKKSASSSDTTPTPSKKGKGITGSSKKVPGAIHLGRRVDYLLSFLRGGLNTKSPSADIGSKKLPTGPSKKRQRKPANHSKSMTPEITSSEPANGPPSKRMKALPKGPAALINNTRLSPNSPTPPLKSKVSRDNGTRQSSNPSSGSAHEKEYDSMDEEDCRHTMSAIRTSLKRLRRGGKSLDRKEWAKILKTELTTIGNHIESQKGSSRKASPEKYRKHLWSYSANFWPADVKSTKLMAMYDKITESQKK

Chain of Protein translocase subunit SecA (Escherichia coli (strain K12)) (P10408 whole entry): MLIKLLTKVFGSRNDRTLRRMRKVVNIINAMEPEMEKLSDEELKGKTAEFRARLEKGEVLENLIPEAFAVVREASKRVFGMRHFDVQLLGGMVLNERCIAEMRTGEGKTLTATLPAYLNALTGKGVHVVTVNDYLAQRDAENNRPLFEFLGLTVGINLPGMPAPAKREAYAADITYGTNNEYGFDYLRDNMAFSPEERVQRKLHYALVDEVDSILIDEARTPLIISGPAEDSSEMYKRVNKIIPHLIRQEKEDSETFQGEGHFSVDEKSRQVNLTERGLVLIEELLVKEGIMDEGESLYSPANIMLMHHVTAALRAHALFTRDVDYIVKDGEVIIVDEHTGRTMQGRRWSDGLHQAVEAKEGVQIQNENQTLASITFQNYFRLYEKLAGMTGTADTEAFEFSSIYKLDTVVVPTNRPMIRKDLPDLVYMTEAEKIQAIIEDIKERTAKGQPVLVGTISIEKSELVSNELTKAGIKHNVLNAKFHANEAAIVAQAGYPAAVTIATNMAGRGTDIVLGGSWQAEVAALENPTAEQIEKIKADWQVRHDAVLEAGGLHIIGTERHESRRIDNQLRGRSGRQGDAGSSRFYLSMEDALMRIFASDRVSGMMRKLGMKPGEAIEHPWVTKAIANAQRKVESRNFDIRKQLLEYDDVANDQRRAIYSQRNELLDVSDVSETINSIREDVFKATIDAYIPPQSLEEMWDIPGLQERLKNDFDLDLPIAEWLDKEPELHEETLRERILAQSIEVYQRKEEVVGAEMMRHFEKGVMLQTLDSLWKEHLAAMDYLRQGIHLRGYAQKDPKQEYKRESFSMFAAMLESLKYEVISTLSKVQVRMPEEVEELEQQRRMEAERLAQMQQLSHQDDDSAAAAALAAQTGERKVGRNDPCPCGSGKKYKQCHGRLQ
Chain of Sialic acid-binding Ig-like lectin 9 (Homo sapiens) (Q9Y336 whole entry): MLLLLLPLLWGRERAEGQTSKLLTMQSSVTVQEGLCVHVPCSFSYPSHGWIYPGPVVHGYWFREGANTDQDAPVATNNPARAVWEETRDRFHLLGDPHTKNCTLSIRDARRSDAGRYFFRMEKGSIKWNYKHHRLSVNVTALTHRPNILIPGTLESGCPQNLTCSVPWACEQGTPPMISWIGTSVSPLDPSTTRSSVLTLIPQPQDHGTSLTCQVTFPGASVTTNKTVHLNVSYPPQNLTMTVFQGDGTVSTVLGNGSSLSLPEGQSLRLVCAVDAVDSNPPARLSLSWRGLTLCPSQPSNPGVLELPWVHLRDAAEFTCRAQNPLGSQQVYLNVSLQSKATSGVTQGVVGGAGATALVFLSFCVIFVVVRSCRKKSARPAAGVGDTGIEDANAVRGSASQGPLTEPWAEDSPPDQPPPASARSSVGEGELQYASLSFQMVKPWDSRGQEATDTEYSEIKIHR

Turning to `CCc1nc(CNCC2CCCN2c2cc(NC)ncn2)cs1` (stereo not given), the Percent Effect was -1.05% in assay [1]; 0% in assay [2]; 1.02% in assay [3]; 9.48% in the assay with Trypanosoma cruzi; 1.64% in [4]; 6.91% in assay [5]. In addition, the Percent Effect is -11.3% in the assay filed under Homo sapiens, 3.35% in assay [6], 6.02% in assay [7] and -3.49% in assay [8].
As to `COc1ccc(CNCC2CCN(CC(C)O)CC2)c2ccccc12` (stereo not given), the Percent Effect was -1.39% in assay [1]; -10.3% in [2]; 5.63% in [3]; 5.73% with Trypanosoma cruzi; 6.97% in assay [4]; 0.939% in assay [5]. Moreover, the Percent Effect was 31.9% in the assay filed under Homo sapiens, 4.31% in assay [6], 18.1% in assay [7] and -4.71% in [8].
Regarding `Cc1cc(C)n(CC2CCCCN2C(=O)c2ccc3nncn3c2)n1` (stereo not given), the Percent Effect in assay [1] was -7.43%; in assay [2] it was 8%; in assay [3], 0.804%; with Trypanosoma cruzi it was 2.01%; in assay [4], -1.77%; in assay [5], 8.06%. Besides, the Percent Effect in the assay filed under Homo sapiens is 6.43%; in [6] it was 5.79%; in [7], 10.3%; in assay [8], -4.66%.
With `Cc1cc(OCC(=O)NS(=O)(=O)c2c(C)noc2C)ccc1Cl`, the Percent Effect in assay [1] is -0.396%; in [2], -5.13%; in assay [3], 2.29%; in the assay with Trypanosoma cruzi, 4.79%; in assay [4] it was 0%; in assay [5] it was 1.28%. The Percent Effect is 18.7% in the assay listed under Homo sapiens, -5.26% in assay [6], -1.21% in [7] and 0.575% in assay [8].
Consider `Cc1ccc2oc(C(=O)N3CCCC(n4nc(C)cc4C)C3)cc2n1` (stereo not given), for which the Percent Effect is -4.01% in [1]; 10.3% in assay [2]; 6.58% in [3]; 0.845% in the assay with Trypanosoma cruzi; 1.23% in assay [4]; 4.01% in assay [5]. The Percent Effect was -2.91% in the assay filed under Homo sapiens, 4.31% in assay [6], 13.2% in assay [7] and 3.09% in assay [8].
As to `Cc1noc(C)c1CN(C)C(=O)NC1CCN(C2CC2)CC1`, the Percent Effect in assay [1] was -1.46%; in assay [2] it was 2.56%; in [3], 0.345%; in the assay with Trypanosoma cruzi, 2.91%; in [4], -0.82%; in assay [5], -3.84%. For the same molecule, the Percent Effect in the assay filed under Homo sapiens was -6.08%; in assay [6], 2.39%; in assay [7], 8.43%; in assay [8], 3.21%.
In the case of `COCCNC(=O)c1cc(S(=O)(=O)N2CCCCC2)cs1`, the Percent Effect was -1.54% in [1]; 0% in assay [2]; -4.58% in assay [3]; -1.07% with Trypanosoma cruzi; 1.05% in assay [4]; 14.6% in [5]. Further, the Percent Effect was 19.3% in the assay listed under Homo sapiens, 0.532% in [6], 2.44% in [7] and 2.87% in assay [8].
As for `Cc1ccc(OC2(C(=O)O)CCN(C(=O)c3ccc(F)cc3)CC2)cn1`, the Percent Effect in assay [1] is -6.12%; in [2], -2.7%; in assay [3] it was 27.8%; with Trypanosoma cruzi, 9.41%; in [4], -1.05%; in [5], 1.88%. Further, the Percent Effect in the assay filed under Homo sapiens is -18.1%; in [6], 2.66%; in assay [7], 7.32%; in assay [8] it was -1.29%.
On to `COc1ccccc1-c1noc(CN2CCCC2Cn2cccn2)n1` (stereo not given), for which the Percent Effect in [1] is -4.25%; in [2], -13.3%; in assay [3], 1.74%; in the assay on Trypanosoma cruzi it was 3.01%; in [4] it was -0.444%; in assay [5], 14.3%. The Percent Effect in the assay filed under Homo sapiens was 1.34%; in [6], 1.58%; in assay [7], 0%; in assay [8] it was -7.06%.
`c1cnnc(N2CCCC(NCc3cn4ccccc4n3)C2)c1` (stereo not given): the Percent Effect was 4.38% in assay [1]; 23.4% in assay [2]; -9.09% in assay [3]; -10.8% in the assay on Trypanosoma cruzi; -1.43% in assay [4]; 26.5% in assay [5]. The Percent Effect in the assay filed under Homo sapiens is 17%; in assay [6], 8.82%; in assay [7], 11.8%; in assay [8], -10.5%.
